In PubChem BioAssay:

Experiment: resazurin metabolic signal in HepG2 cells – cell-based, resazurin fluorescence, 24 h, PK04 Diversity Set, profiling panel (AID 1172); note: test concentration not given here
Details: HepG2 viability, higher = more signal

Structure (SMILES) | z-score
C[C@]1(C(=O)NCc2ccccc2)c2ccccc2C(=O)N(Cc2ccc(OC(F)(F)F)cc2)[C@H]1c1ccc(CO)cc1 | 0.333
O=C1O[C@@H](c2ccccc2)[C@@H](c2ccccc2)N2[C@@H](c3ccc(O)cc3)[C@]3(C(=O)Nc4ccc(C#CC5=CCCCC5)cc43)[C@@H](C(=O)O)[C@H]12 | 1.46
O=C(O)[C@@]1(Cc2ccccc2)N=C(c2ccc(OCCCO)cc2)O[C@H]1c1ccccc1 | 0.712
NC(=O)NCC#Cc1ccc2c(c1)[C@]1(C(=O)N2)[C@H](C(=O)N2CCCCCCC2)[C@H]2C(=O)O[C@H](c3ccccc3)[C@H](c3ccccc3)N2[C@@H]1c1ccc(OCCO)cc1 | -0.3
CC(C)C[C@@H]1NC(=O)[C@H]2C[C@@H](C(=O)NCCCCCNC(=O)CS)[C@@H](c3cccc(OCCO)c3)N2C1=O | 0.265
COC(=O)[C@@]1(Cc2ccccc2)[C@H]2c3cc(C(=O)N4CCCC4)n(C)c3C[C@H]2CN1C(=O)c1ccccc1 | -0.533
Cc1ccc(S[C@]2(C(=O)NCC(C)C)CC(=O)N(Cc3ccccc3)[C@@H]2c2ccc(CO)cc2I)cc1 | -0.629
COCCOC(=O)N1C(=O)[C@@]2(c3cc(C#CCCO)ccc31)[C@H](c1ccccc1OCCO)N1[C@H](c3ccccc3)[C@H](c3ccccc3)OC(=O)[C@H]1[C@@H]2C(=O)N1CCN(c2ncccn2)CC1 | -0.0071
CC(c1ccccc1)C(O)C1C=CC2C(=O)NC(=O)C2N1Nc1ccccn1 (stereo not given) | -0.987
[N-]=[N+]=NCc1ccccc1C[C@@]1(C(=O)N2CCOCC2)N=C(c2ccc(OCCCO)cc2)O[C@@H]1c1ccccc1CN=[N+]=[N-] | -0.638
